Reference: PubChem BioAssay
Activity calls are given as the source filed them.

Experiments:
[1] = system: Wnt5a (protein binding on small-molecule microarray); assay: small molecules binding Wnt5a protein – biophysical, small-molecule microarray, 635/667 nm fluorescence, primary screen (AID 1142); conditions: 635 nm fluorescence, higher = more signal;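 also: fluorescence read at 667 nm with signal to noise per printed feature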
[2] = ATP-based viability of Huh7 replicon cells – cell-based, CellTiter-Glo luminescence, basal, 48 h, cytotoxicity control for HCV replication inhibitor project, primary screen (AID 1143); conditions: higher = more signal, called active from +8 up or from −8 down;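 also: Huh7 hepatoma cells carrying a hepatitis C replication reporter with no stimulus; test concentration not given here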
[3] = basal CRE-LacZ reporter activity in PC12 – cell-based, unstimulated, primary screen (AID 1145); conditions: no forskolin, luminescence, 4.5 h, higher = more signal, called active from +8 up or from −8 down
[4] = forskolin-driven CRE-LacZ activity in PC12 – cell-based, CRE-LacZ reporter, forskolin-stimulated, primary screen (AID 1146); conditions: luminescence, 4.5 h, higher = more signal, called active from +8 up or from −8 down;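 also: PC12 cells with 6xCRE LacZ reporter stimulated by forskolin 10 µM; beta-galactosidase reporter signal reflecting CREB driven transcription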
[5] = molecular target: Streptavidin (Streptomyces avidinii) (UniProt P22629); assay: compounds binding control protein streptavidin – biophysical, small-molecule microarray, 635/667 nm fluorescence, artefact control for SMM compound annotation, primary screen (AID 1147); conditions: higher = more signal;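 also: signal reflects streptavidin binding to arrayed compounds as a control protein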
[6] = probe aInhba binding on compound microarray – biochemical, small-molecule microarray, 635/667 nm fluorescence, primary screen (AID 1148); conditions: higher = more signal;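 also: score merges 667nm spot fluorescence with signal-to-noise for antibody binding to printed compounds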
Torsin-1A (Homo sapiens) [7] = molecular target: Torsin-1A (Homo sapiens) (UniProt O14656); assay: TOR1A wild-type binding on microarray – cell lysate, small-molecule microarray, lysate, 635/667 nm, primary screen (AID 1149); conditions: COS7 hTOR1A-WT lysate, 635 nm fluorescence, higher = more signal
Torsin-1A (Homo sapiens) [8] = molecular target: Torsin-1A (Homo sapiens) (UniProt O14656); assay: torsin A mutant lysate binding on microarrays – cell lysate, small-molecule microarray, COS7 lysate, 635/667 nm fluorescence, primary screen (AID 1150); conditions: COS7 hTOR1A mutant lysate, 635 nm fluorescence, higher = more signal;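 also: score pools 667 nm emission and signal to noise measuring lysate protein binding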
[9] = system: Sonic hedgehog protein (Shh); assay: Sonic hedgehog microarray binding compounds – biochemical, small-molecule microarray, 635/667 nm fluorescence, primary screen (AID 1151); conditions: 635 nm fluorescence, higher = more signal;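 also: Shh protein binding to compounds spotted on small-molecule microarray slides; score combines spot fluorescence intensity with signal-to-noise across triplicate slides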
[10] = optical density shifts of acrAB sulA E. coli – strain DRC41, OD650, 48 h, E. coli filamentation inducer project, primary screen (AID 1152); conditions: higher = more signal, called active from +8 up or from −8 down;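 also: E. coli MC1000 strain DRC41 lacking acrAB efflux pump and sulA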
[11] = probe aLefty1 binding on compound microarray – biochemical, small-molecule microarray, 635/667 nm fluorescence, primary screen (AID 1153); conditions: higher = more signal;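 also: score merges spot fluorescence with signal-to-noise ratio from the scanned slide images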
[12] = plasmodial surface anion channel blockers, osmotic lysis – cell-based, P. falciparum Indochina, OD700, 1 h, primary screen (AID 1154); conditions: P. falciparum Indochina infected RBC osmotic lysis, higher = more signal, called active from +8 up or from −8 down
[13] = plasmodial surface anion channel blockers, osmotic lysis – cell-based, P. falciparum Indochina, OD700, 2 h, primary screen (AID 1155);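 also: lysis reports solute entry through the parasite surface anion channel PSAC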; conditions: P. falciparum Indochina infected erythrocytes, higher = more signal, called active from +8 up or from −8 down
[14] = changes in parasitized red cell lysis, either direction – P. falciparum Indochina, OD700, 3 h, PSAC antagonist project, primary screen (AID 1156); conditions: P. falciparum-infected erythrocytes, osmotic lysis, higher = more signal, called active from +8 up or from −8 down
[15] = plasmodial surface anion channel blockers, osmotic lysis – cell-based, P. falciparum Indochina, OD700, 18 h, primary screen (AID 1157); conditions: P. falciparum Indochina infected erythrocytes, osmotic lysis OD700, 18 h; higher = more signal, called active from +8 up or from −8 down
[16] = S6 kinase pathway phospho-S6 level changes – cell-based, A549, cytoblot, luminescence, serum-stimulated, primary screen (AID 1158); conditions: 5 h, higher = more signal;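 also: serum-stimulated A549 lung adenocarcinoma cells; signal is phosphorylated S6 detected by cytoblot immunostaining with HRP secondary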
[17] = molecular target: NADPH oxidase 2 (Homo sapiens) (UniProt P04839); assay: compounds shifting NOX2 Amplex Red fluorescence – cell-based, HEK293-NOX2, PMA-stimulated, NOX inhibitor project, primary screen (AID 1159); conditions: 45 min, higher = more signal, called active from +8 up or from −8 down; also: test concentration not given here
[18] = molecular target: NADPH oxidase 4 (Homo sapiens) (UniProt Q9NPH5); assay: compounds shifting NOX4 Amplex Red fluorescence – cell-based, HEK293-NOX4, tetracycline-induced, NOX inhibitor project, primary screen (AID 1160); conditions: HEK293-NOX4, Amplex Red H2O2 fluorescence, 45 min; higher = more signal, called active from +8 up or from −8 down
[19] = molecular target: NADPH oxidase 5 (Homo sapiens) (UniProt Q96PH1); assay: compounds shifting NOX5 Amplex Red fluorescence – cell-based, HEK293-NOX5, NOX inhibitor project, primary screen (AID 1161); conditions: HEK293-NOX5, ionomycin, 45 min, higher = more signal
Sequence of NADPH oxidase 5 (Homo sapiens) (Q96PH1 whole entry, looked up): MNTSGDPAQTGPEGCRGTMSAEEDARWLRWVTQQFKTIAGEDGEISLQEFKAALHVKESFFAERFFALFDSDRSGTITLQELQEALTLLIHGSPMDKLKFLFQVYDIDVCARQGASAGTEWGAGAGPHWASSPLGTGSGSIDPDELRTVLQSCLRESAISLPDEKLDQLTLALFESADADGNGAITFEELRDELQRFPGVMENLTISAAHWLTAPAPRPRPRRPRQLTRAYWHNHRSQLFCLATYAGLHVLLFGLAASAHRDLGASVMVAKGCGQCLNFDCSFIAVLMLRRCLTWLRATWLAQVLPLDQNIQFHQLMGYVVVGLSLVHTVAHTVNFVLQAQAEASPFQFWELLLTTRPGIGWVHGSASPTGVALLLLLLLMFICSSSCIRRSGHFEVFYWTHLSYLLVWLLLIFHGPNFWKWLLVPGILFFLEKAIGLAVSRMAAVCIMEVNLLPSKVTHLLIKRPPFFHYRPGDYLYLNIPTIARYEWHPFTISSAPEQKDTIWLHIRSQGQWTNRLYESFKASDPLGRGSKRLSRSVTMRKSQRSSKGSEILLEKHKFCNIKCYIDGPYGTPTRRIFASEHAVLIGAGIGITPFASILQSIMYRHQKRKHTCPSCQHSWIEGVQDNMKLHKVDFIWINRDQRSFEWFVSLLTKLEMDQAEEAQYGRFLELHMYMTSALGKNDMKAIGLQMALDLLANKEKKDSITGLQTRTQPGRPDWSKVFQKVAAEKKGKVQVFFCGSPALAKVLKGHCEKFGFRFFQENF

Sequence of NADPH oxidase 4 (Homo sapiens) (Q9NPH5 whole entry, looked up): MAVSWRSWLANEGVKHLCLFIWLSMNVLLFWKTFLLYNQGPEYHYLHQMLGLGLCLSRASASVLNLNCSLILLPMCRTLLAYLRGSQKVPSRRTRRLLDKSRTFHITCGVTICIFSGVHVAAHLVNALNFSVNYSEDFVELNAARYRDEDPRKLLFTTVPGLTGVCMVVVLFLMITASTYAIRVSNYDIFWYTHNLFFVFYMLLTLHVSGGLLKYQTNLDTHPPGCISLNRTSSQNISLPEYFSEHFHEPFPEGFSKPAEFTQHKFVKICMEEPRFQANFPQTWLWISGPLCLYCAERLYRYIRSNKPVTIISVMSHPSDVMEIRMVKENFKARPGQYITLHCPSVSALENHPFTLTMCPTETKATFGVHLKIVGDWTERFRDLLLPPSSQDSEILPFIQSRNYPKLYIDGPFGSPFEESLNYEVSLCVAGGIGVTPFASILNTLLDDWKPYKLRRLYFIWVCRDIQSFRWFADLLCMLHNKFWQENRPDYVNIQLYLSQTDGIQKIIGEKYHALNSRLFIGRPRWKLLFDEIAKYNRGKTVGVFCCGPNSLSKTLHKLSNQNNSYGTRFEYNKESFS
Sequence of NADPH oxidase 2 (Homo sapiens) (P04839 whole entry, looked up): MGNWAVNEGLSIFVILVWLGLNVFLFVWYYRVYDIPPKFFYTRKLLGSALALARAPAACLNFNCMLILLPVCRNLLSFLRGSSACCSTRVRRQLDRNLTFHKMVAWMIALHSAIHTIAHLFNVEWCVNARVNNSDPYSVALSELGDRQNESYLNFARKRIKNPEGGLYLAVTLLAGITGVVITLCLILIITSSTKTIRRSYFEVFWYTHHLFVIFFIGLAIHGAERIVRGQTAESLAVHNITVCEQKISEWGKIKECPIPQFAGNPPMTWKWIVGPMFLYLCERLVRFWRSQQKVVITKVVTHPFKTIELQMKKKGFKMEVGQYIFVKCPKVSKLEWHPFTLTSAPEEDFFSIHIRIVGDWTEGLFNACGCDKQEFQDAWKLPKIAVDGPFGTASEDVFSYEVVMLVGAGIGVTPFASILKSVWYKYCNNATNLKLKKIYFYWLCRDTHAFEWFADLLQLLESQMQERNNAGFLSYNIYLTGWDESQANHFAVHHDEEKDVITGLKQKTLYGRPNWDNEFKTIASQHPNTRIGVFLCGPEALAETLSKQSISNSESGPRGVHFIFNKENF
Sequence of Streptavidin (Streptomyces avidinii) (P22629 whole entry, looked up): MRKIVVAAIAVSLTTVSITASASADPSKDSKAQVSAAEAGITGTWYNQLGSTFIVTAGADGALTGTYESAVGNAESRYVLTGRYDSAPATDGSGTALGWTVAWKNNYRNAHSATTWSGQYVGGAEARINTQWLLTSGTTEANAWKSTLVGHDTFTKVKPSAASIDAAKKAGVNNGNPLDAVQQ
Sequence of Torsin-1A (Homo sapiens) (O14656 whole entry, looked up): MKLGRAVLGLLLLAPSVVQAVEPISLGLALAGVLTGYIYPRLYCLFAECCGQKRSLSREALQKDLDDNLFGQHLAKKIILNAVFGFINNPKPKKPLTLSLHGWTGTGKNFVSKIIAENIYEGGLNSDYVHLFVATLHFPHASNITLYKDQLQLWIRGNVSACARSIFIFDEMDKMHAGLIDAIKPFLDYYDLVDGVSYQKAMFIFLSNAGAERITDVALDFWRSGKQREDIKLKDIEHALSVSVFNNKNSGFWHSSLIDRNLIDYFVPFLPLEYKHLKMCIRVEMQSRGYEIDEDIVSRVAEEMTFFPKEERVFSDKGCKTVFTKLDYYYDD

For `CCCNC(=O)[C@@]1(Sc2ccc(C)cc2)CC(=O)N(Cc2ccccc2Cl)[C@@H]1c1ccc(CO)cc1`, the composite z-score [1] was 0.222, the z-score [2] was -6.06 (inactive) and the z-score [3] was 0.443 (inactive). For the same compound, the z-score [4] was -1.43 (inactive), the composite z-score [5] was 0.124 and the composite z-score [6] was 0.0925. For the same compound, the composite z-score (Torsin-1A (Homo sapiens) [7]) was 0.369, the composite z-score (Torsin-1A (Homo sapiens) [8]) was 0.17 and the composite z-score [9] was 1.86. The z-score [10] was 2.06 (inactive), the composite z-score [11] was 0.369 and the z-score [12] was 3.09 (inactive). For the same compound, the z-score [13] was -0.114 (inactive), the z-score [14] was -1.35 (inactive) and the z-score [15] was -0.772 (inactive). The z-score [16] was 3.71, the z-score [17] was -0.773 (inactive) and the z-score [18] was -0.99 (inactive). For the same compound, the z-score [19] was -0.176.
For `COCCOC(=O)N1C(=O)[C@@]2(c3cc(C#CCNC(N)=O)ccc31)[C@H](c1ccc(OCCO)cc1)N1[C@H](c3ccccc3)[C@H](c3ccccc3)OC(=O)[C@H]1[C@@H]2C(=O)N1CCCCCCC1`, the composite z-score [1] was 0.148, the z-score [2] was -2.36 (inactive) and the z-score [3] was -0.0566 (inactive). The z-score [4] was -1.91 (inactive), the composite z-score [5] was 0.34 and the composite z-score [6] was 0.325. It also gave a composite z-score (Torsin-1A (Homo sapiens) [7]) of 0.0499, a composite z-score (Torsin-1A (Homo sapiens) [8]) of 0.576 and a composite z-score [9] of 0.932. For the same compound, the z-score [10] was 1.92 (inactive), the composite z-score [11] was 1.16 and the z-score [12] was 1.96 (inactive). The z-score [13] was 0.568 (inactive), the z-score [14] was 0.465 (inactive) and the z-score [15] was -0.737 (inactive). For the same compound, the z-score [16] was 1.01, the z-score [17] was 2.38 (inactive) and the z-score [18] was 1.22 (inactive). The z-score [19] was 0.765.
For `COc1cc(CO)cc(I)c1O[C@H]1C=C(C(=O)NCCO)C[C@@H](NCCc2c[nH]c3ccccc23)[C@@H]1O`, the composite z-score [1] was 0.241, the z-score [2] was -3.34 (inactive) and the z-score [3] was 2.29 (inactive). The z-score [4] was -2.33 (inactive), the composite z-score [5] was 0.0072 and the composite z-score [6] was -0.0954. The composite z-score (Torsin-1A (Homo sapiens) [7]) was 0.75, the composite z-score (Torsin-1A (Homo sapiens) [8]) was 0.237 and the composite z-score [9] was 0.888. For the same compound, the z-score [10] was 0.878 (inactive), the composite z-score [11] was 0.335 and the z-score [12] was 11.3 (active). For the same compound, the z-score [13] was 0.928 (inactive), the z-score [14] was 1.22 (inactive) and the z-score [15] was -0.869 (inactive). The z-score [16] was 2.21, the z-score [17] was -0.912 (inactive) and the z-score [18] was -1.4 (inactive). The z-score [19] was -0.447.
For `C=CCNC(=O)[C@H]1[C@@H]2C(=O)O[C@@H](c3ccccc3)[C@@H](c3ccccc3)N2[C@@H](c2ccc(O)cc2)[C@]12C(=O)Nc1ccc(C#CCNC(N)=O)cc12`, the composite z-score [1] was -0.261, the z-score [2] was -0.23 (inactive) and the z-score [3] was -0.594 (inactive). For the same compound, the z-score [4] was -0.759 (inactive), the composite z-score [5] was -0.96 and the composite z-score [6] was 0.468. It also gave a composite z-score (Torsin-1A (Homo sapiens) [7]) of -0.109, a composite z-score (Torsin-1A (Homo sapiens) [8]) of 0.0926 and a composite z-score [9] of 0.103. The z-score [10] was 1.86 (inactive), the composite z-score [11] was 0.599 and the z-score [12] was 1.7 (inactive). For the same compound, the z-score [13] was 1.29 (inactive), the z-score [14] was 0.682 (inactive) and the z-score [15] was 0.506 (inactive). The z-score [16] was 0.583, the z-score [17] was 1.19 (inactive) and the z-score [18] was -0.188 (inactive). It also gave a z-score [19] of 0.1.
For `CCOC(=O)C[C@H]1[C@H](OC(=O)c2ccccc2-c2ccccc2)[C@@H](NC(=O)C2CCCCC2)c2cc(OCCCO)ccc2N1C(=O)c1ccccc1`, the composite z-score [1] was 0.364, the z-score [2] was -0.781 (inactive) and the z-score [3] was 10.2 (active). For the same compound, the z-score [4] was -0.278 (inactive), the composite z-score [5] was 0.0739 and the composite z-score [6] was 0.0131. For the same compound, the composite z-score (Torsin-1A (Homo sapiens) [7]) was 0.128, the composite z-score (Torsin-1A (Homo sapiens) [8]) was 0.197 and the composite z-score [9] was 1.1. The z-score [10] was 1.99 (inactive), the composite z-score [11] was -0.191 and the z-score [12] was 1.97 (inactive). For the same compound, the z-score [13] was 0.718 (inactive), the z-score [14] was 0.217 (inactive) and the z-score [15] was 0.402 (inactive). The z-score [16] was -0.073, the z-score [17] was 0.629 (inactive) and the z-score [18] was 0.936 (inactive). The z-score [19] was -1.64.
In the case of `CC(=O)Nc1ccc([C@H]2[C@H](C)CC[C@H]3C(=O)N4[C@@H](CC[C@@H](C)[C@@H]4c4ccc(NC(C)=O)cc4)C(=O)N32)cc1`, the composite z-score [1] is reported as 0.165, the z-score [2] is reported as -0.446 (inactive) and the z-score [3] is reported as 3.09 (inactive). For the same compound, the z-score [4] was -0.876 (inactive), the composite z-score [5] was 0.627 and the composite z-score [6] was 0.0275. For the same compound, the composite z-score (Torsin-1A (Homo sapiens) [7]) was 1.17, the composite z-score (Torsin-1A (Homo sapiens) [8]) was 0.283 and the composite z-score [9] was 1.34. The z-score [10] was -0.929 (inactive), the composite z-score [11] was -0.045 and the z-score [12] was 1.91 (inactive). The z-score [13] was 0.586 (inactive), the z-score [14] was 0.699 (inactive) and the z-score [15] was 0.32 (inactive). For the same compound, the z-score [16] was -0.164, the z-score [17] was 0.0427 (inactive) and the z-score [18] was 1.25 (inactive). The z-score [19] was 0.198.
For `C[C@H]1NC(=O)[C@@H](C)NC(=O)[C@@]23C(=O)N[C@@H](Cc4ccccc4)C2[C@H](C)[C@@]2(C)O[C@H]2C3/C=C/C/C=C\CNC1=O` (some centres not stated), the composite z-score [1] was 0.0845, the z-score [2] was -0.333 (inactive) and the z-score [3] was 3.4 (inactive). The z-score [4] was -1.32 (inactive), the composite z-score [5] was -0.594 and the composite z-score [6] was -0.128. For the same compound, the composite z-score (Torsin-1A (Homo sapiens) [7]) was 0.153, the composite z-score (Torsin-1A (Homo sapiens) [8]) was -0.354 and the composite z-score [9] was 0.651. The z-score [10] was 2.35 (inactive), the composite z-score [11] was -0.245 and the z-score [12] was 1.27 (inactive). The z-score [13] was 0.279 (inactive), the z-score [14] was 0.234 (inactive) and the z-score [15] was 0.157 (inactive). The z-score [16] was 0.52, the z-score [17] was 0.248 (inactive) and the z-score [18] was -0.848 (inactive). For the same compound, the z-score [19] was 0.442.
For `CO[C@H]1COC(=O)[C@H](Cc2ccccc2)NC(=O)CC=C[C@@H](C)[C@H](OC)COC(=O)CC=C[C@@H]1C`, the composite z-score [1] was 0.175, the z-score [2] was -1.21 (inactive) and the z-score [3] was -0.567 (inactive). The z-score [4] was -1.15 (inactive), the composite z-score [5] was -0.129 and the composite z-score [6] was -0.0954. For the same compound, the composite z-score (Torsin-1A (Homo sapiens) [7]) was 0.109, the composite z-score (Torsin-1A (Homo sapiens) [8]) was 0.189 and the composite z-score [9] was 0.549. The z-score [10] was 0.284 (inactive), the composite z-score [11] was -0.0241 and the z-score [12] was -0.144 (inactive). The z-score [13] was -1.22 (inactive), the z-score [14] was -1 (inactive) and the z-score [15] was -1.27 (inactive). The z-score [16] was 0.501, the z-score [17] was -3.05 (inactive) and the z-score [18] was 0.103 (inactive). For the same compound, the z-score [19] was 0.784.
